The target in test [1] is Luciferin 4-monooxygenase (Photinus pyralis) (UniProt P08659). The test can be described thus: Biochemical firefly luciferase enzyme assay for NPC (AID 624030).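 Also: purified P. pyralis luciferase at 10 nM with luciferin and ATP substrate; series mostly up to about 59 µM; 0% = DMSO and -100% = full luciferase inhibition by PTC124 control; nearly all actives have a fitted effect of over 70% in size.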 A digest of the protocol:
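Direct inhibition of firefly luciferase enzyme (10 nM final, 50 mM Tris Acetate) assessed by luminescence within 5 minutes. Percent activity scaled between DMSO and PTC124 positive control, with concentration-effect curves classified by fit quality and response.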

In test [2] the target is Vitamin D3 receptor (Homo sapiens) (UniProt P11473). The test can be described thus: qHTS for Inhibitors of the vitamin D receptor (VDR): Hit Validation in Primary Screen (AID 602199). Also: potency is read from the fitted curve at half-maximal effect. Particulars: VDR-coactivator inhibition assay, qHTS confirmation. A digest of the protocol: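 With 800 nM VDR and 5 uM LG19078 agonist present, compounds were incubated 2 h at ambient temperature with Alexa 647-labelled SRC2-3. Displacement was read as polarization at 620/688 nm.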
A general note: In qHTS, concentration-response curves come from the screen itself.

For test [3] the target is unchanged. In words: qHTS for Inhibitors of the vitamin D receptor (VDR): Hit Validation using a Fluorescein Assay (AID 602200). Also: potency is read from the fitted curve at half-maximal effect. The conditions noted are these: VDR-coactivator binding, fluorescein fluorescence polarization. Summed up: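 Compounds added to VDR ligand-binding domain (1.5 uM) with agonist LG19078 (5 uM) and 5 nM SRC2-3 fluorescein peptide, final concentrations. After 2 h at ambient temperature, polarization of fluorescein emission (Ex 495 nm/Em 520 nm) measured.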

Test [4] shares this target. The test can be described thus: qHTS for Inhibitors of the vitamin D receptor (VDR): Hit Validation using a Beta-Lactamase Assay (AID 602202). Also: % is scaled to controls: 0 for no effect and ±100 for the full control effect. A digest of the protocol:
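Beta-lactamase reporter read-out (447 nm emission of cleaved FRET substrate, 2 h) after 18 h compound exposure of HEK293 cells carrying a VDR-GAL4 fusion and UAS reporter, stimulated with LG190178.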

Test [5] concerns the target Flap endonuclease 1 (Homo sapiens) (UniProt P39748). The test can be described thus: qHTS Assay for the Inhibitors of FEN1: Confirmatory Assay for Cherry-picked Compounds (AID 720498). Also: potency is read from the fitted curve at half-maximal effect; nearly all actives have a fitted effect of over 60% in size. Particulars: FEN1 flap cleavage, TAMRA/BHQ2 fluorogenic DNA substrate. A digest of the protocol: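 FEN1 at 10 nM was preincubated with compound for 15 min at room temperature, then 50 nM (final) double-flap DNA substrate was added. TAMRA fluorescence released from the BHQ-2-quenched flap was read at 0 and 15 min (ex 525/em 598 nm).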

Test [6] deals with DNA polymerase eta (Homo sapiens) (UniProt Q9Y253). In words: qHTS for Inhibitors of Polymerase Eta: Confirmatory Assay for Cherry-picked Compounds (AID 720502). Also: potency is read from the fitted curve at half-maximal effect. The conditions noted are these: Pol eta primer extension, TAMRA/BHQ fluorescence, 10 min. A digest of the protocol:
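Pol eta 10 nM; substrate 50 nM final (unlabeled primer, TAMRA reporter, BHQ-2 template); preincub. 15 min RT; reads t=0 and t=10 min at ex525/em598.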

The target in test [7] is Peroxisome proliferator-activated receptor gamma (Homo sapiens) (UniProt P37231). In words: qHTS assay for small molecule antagonists of peroxisome proliferator-activated receptor gamma signaling (AID 588537; active = well fitted inhibition curve with a large enough effect in the signal ratio, with a control signal flat, not every such curve was filed as active; the % refers to the signal ratio; also: potency is read from the fitted curve at half-maximal effect). Summed up: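 Inhibitors of agonist-stimulated UAS-bla reporter activity were sought in HEK293 cells; rosiglitazone (50 nM) defined full signal and DMSO baseline. Curves fitted to Hill model gave IC50 and efficacy.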

Test [8] concerns the target Thyroid hormone receptor beta (Homo sapiens) (UniProt P10828). The test can be described thus: qHTS assay for small molecule agonists of thyroid hormone receptor beta signaling (AID 588545; calls by dose curve;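 also: 0% = DMSO only and 100% = 10 nM T3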). A digest of the protocol: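 Beta-lactamase reporter activity under TR response element control is measured in HEK 293 cells after 18 hrs compound exposure. Signal is ratiometric CCF4 fluorescence, 460/530 nm.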

Test [9] is described as follows: qHTS assay for small molecule antagonists of retinoid X receptor alpha signaling (AID 588546; active = well fitted inhibition curve with a large enough effect in the signal ratio, with a control signal flat, not every such curve was filed as active; the % refers to the signal ratio; also: potency is read from the fitted curve at half-maximal effect;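 as to max response: cells stimulated with 9-cis-retinoic acid as agonist; % is scaled to controls: 0 for no effect and ±100 for the full control effect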). Particulars: HEK293T RXRa-UAS-bla, beta-lactamase ratio, antagonist mode; measured here: W530 green channel, cytotoxicity proxy. A digest of the protocol: (§1)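 Beta-lactamase reporter inhibition, read as CCF4 fluorescence ratio (ex 405, em 460/530 nm) after 2 h at RT. HEK293T UAS-bla cells, 2500/well, were stimulated with 9-cis-RA at 500 or 100 nM final alongside test compound for 18 h at 37 C.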

Test [10] deals with Retinoic acid receptor RXR-alpha (Homo sapiens) (UniProt P19793). Described as above. The conditions noted are these: HEK293T RXRa-UAS-bla, beta-lactamase ratio, antagonist mode. Summed up:
as §1

Test [11] is described as follows: qHTS assay for environmental chemicals that activate the Aryl hydrocarbon Receptor (AhR) signaling pathway (AID 651777). Also: % of control where 0% means no effect; nearly all actives have a fitted effect of over 15% in size. Particulars: 1A2-DRE human hepatoma cells, luciferase, 24 h; activation: stronger effect = higher value. Summed up: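 AhR activation is scored as a rise in luciferase from a stable DRE–CYP1A2 promoter construct in human hepatoma cells. Treatment lasts 24 hr at 37 C; detection uses One-Glo after 30 min at room temperature.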

Test [12] is described as follows: qHTS assay for small molecule agonists of the antioxidant response element (ARE) signaling pathway measured by Nrf2-dependant transcriptional activity (AID 720636; active = well fitted curve in the direction sought with a large enough effect in the repeat runs; an effect the other way counts as inactive or inconclusive;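 also: HepG2 cells with an ARE-driven luciferase reporter; % of control where 0% means no effect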). A digest of the protocol: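 First, ARE-luc HepG2 cells attached for 6 hr at 37 C in 1% dialyzed FBS medium. Next, compound or DMSO was added and incubated 16 hr. Finally, ONE-Glo reagent was added and luminescence measured after 30 min.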

Test [13] is described as follows: qHTS assay for cell viability of HEK293 cells (AID 743288). Also: potency is read from the fitted curve at half-maximal effect; nearly all actives have a fitted effect of over 50% in size. The conditions noted are these: ATP luminescence (CellTiter-Glo), 18 h; max response: stronger effect = lower value. A digest of the protocol: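 Total intracellular ATP, measured with a luciferase-coupled reagent, indicates the number of viable HEK293 cells. Exposure to test chemicals lasts 18 h at 37 C in 1,536-well format at 2,000 cells/well.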

Test [14] is described as follows: qHTS assay for cell viability of the p53RE-bla HCT-116 cell line (AID 743292). Also: potency is read from the fitted curve at half-maximal effect; nearly all actives have a fitted effect of over 55% in size. A digest of the protocol: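 Quantitative high-throughput format: compounds in DMSO were pinned onto p53RE-bla HCT-116 cells (4,000/well) and incubated 16 h at 37 C. Total intracellular ATP, read by CellTiter-Glo luminescence, reflects viable cell number.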
Test [15] in a line: qHTS assay for small molecule activators of the human pregnane X receptor (PXR) signaling pathway (AID 720659; call rule not given here; also: 0% is about no effect).
The target of test [16] is Vitamin D3 receptor (Homo sapiens) (UniProt P11473). The test can be described thus: qHTS assay for small molecule antagonists of vitamin D receptor signaling (AID 588541; calls by dose curve;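 also: receptor activated by calcitriol during compound treatment; series mostly up to about 77 µM; % is scaled to controls: 0 for no effect and ±100 for the full control effect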). A digest of the protocol: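 Antagonist-mode beta-lactamase reporter assay: HEK293T VDR-UAS-bla cells were exposed to titrated compound alongside 1-alpha,25-dihydroxyvitamin D3 at 3 nM final for 16 h. Values were normalized to the 50 nM agonist control and DMSO basal, with IC50 and efficacy from Hill equation fits.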

Test [17] shares this target. The test can be described thus: qHTS assay for small molecule agonists of vitamin D receptor signaling (AID 588543; calls by dose curve;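 also: 0% = DMSO basal and 100% = reference agonist control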). A digest of the protocol:
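Agonist-mode beta-lactamase reporter: HEK293T VDR-UAS-bla cells in charcoal-stripped 2% FBS, compound series 16 h 37 C, CCF4 2 h RT. EC50 from Hill fit, scaled against DMSO and 50 nM calcitriol control.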

Test [18] can be described thus: qHTS assay for small molecule agonists of the antioxidant response element (ARE) signaling pathway (AID 651741; active = well fitted activation curve with a large enough effect in the signal ratio; the % refers to the signal ratio; also: potency is read from the fitted curve at half-maximal effect). A digest of the protocol: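 Seeding 2,000 ARE-bla HepG2 cells per well preceded a 5 h incubation at 37 C/5% CO2 and a 16 h compound exposure at 37 C. Beta-lactamase reporter activity was then quantified by fluorescence after 2 h with LiveBLAzer B/G FRET substrate.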

The nature of test [19]: qHTS assay for small molecule activators of the p53 signaling pathway (AID 651743; active = well fitted activation curve with a large enough effect in the signal ratio, not every such curve was filed as active; the % refers to the signal ratio; also: series mostly up to about 92 µM; % of control where 0% means no effect). Particulars: HCT-116 p53RE-bla, beta-lactamase FRET ratio, 16 h; activation: stronger effect = higher value. A digest of the protocol:
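Screen for p53 pathway agonists uses stably transfected p53RE-bla HCT-116 cells, 4,000 per well, treated 16 h at 37 C with compounds in DMSO.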

A short description of test [20]: qHTS assay for small molecule agonists of the antioxidant response element (ARE) signaling pathway measured by Nrf2-dependant transcriptional activity - cell viability counter screen (AID 720653; active = well fitted curve in the direction sought with a large enough effect in the repeat runs; an effect the other way counts as inactive or inconclusive; also: % is scaled to controls: 0 for no effect and ±100 for the full control effect). Particulars: ARE-bla HepG2 viability, CellTiter-Glo ATP luminescence, 16 h; max response: stronger effect = lower value. Summed up:
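Cytotoxicity counter screen: intracellular ATP quantified by CellTiter-Glo luminescence in the same ARE-bla HepG2 plates, after 16 h compound exposure and a 2 h beta-lactamase substrate step.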

Test [21] deals with Nuclear receptor subfamily 1 group I member 2 (Rattus norvegicus) (UniProt Q9R1A7). The test can be described thus: qHTS assay for small molecule activators of the rat pregnane X receptor (rPXR) signaling pathway (AID 651751; call rule not given here; also: 0% is about no effect). The conditions noted are these: rPXR reporter cells, luciferase (One-Glo), 24 h.
Test [22] has as its target 3',5'-cyclic-AMP phosphodiesterase 4B (Homo sapiens) (UniProt Q07343). The test can be described thus: qHTS Assay for Inhibitors of PDE-IV (AID 607; active = well fitted activation curve with a large enough effect in the main read-out, with a control signal flat, not every such curve was filed as active; also: % of control where 0% means no effect). A digest of the protocol: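 The readout is membrane depolarisation from a cAMP-sensing CNG channel, detected with a potential dye at ex 535/em 590. Cells were HEK293-derived (endogenous PDE-IV) at 1000 cells/well, titrated up to 22.9 uM final.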

Each structure is given as a SMILES string. Results filed as inconclusive are left out. The list shows a part of the results. Active and inactive are the calls of the source. Unless noted, calls follow the shape of the dose curve; as a rule, active = well fitted curve in the direction sought with a large enough effect; inconclusive = small, poorly fitted or top-dose-only effect, or another doubt; inactive = no such curve, though single readings can be large; an effect the other way counts as inactive or inconclusive.

Luciferin 4-monooxygenase (Photinus pyralis), sequence (P08659 whole entry, looked up): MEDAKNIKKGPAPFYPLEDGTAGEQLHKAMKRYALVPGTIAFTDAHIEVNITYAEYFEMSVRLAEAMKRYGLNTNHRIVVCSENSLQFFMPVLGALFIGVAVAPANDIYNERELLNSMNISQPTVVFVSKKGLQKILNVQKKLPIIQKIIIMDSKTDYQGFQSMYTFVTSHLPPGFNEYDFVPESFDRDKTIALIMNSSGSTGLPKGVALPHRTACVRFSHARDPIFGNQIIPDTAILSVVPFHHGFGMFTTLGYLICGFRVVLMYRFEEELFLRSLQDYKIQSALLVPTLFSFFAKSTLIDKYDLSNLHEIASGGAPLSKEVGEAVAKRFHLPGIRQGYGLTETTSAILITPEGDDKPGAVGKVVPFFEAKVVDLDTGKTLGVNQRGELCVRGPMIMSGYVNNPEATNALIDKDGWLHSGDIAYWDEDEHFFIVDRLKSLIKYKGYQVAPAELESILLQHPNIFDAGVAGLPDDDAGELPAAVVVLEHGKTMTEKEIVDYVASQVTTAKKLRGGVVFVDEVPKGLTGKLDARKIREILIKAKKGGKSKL
Vitamin D3 receptor (Homo sapiens), sequence (P11473 whole entry, looked up): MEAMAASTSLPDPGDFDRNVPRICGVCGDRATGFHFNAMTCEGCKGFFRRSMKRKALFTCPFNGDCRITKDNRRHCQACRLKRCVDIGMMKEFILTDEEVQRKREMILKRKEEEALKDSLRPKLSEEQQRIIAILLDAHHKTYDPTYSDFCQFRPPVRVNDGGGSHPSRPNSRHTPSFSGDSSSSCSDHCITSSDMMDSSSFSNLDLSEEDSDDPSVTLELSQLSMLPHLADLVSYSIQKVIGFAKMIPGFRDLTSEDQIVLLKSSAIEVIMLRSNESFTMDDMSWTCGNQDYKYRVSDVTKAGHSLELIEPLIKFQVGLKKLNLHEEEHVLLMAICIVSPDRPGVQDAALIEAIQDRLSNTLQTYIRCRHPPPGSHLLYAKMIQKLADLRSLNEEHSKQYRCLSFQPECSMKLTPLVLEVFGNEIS
Nuclear receptor subfamily 1 group I member 2 (Rattus norvegicus), sequence (Q9R1A7 whole entry, looked up): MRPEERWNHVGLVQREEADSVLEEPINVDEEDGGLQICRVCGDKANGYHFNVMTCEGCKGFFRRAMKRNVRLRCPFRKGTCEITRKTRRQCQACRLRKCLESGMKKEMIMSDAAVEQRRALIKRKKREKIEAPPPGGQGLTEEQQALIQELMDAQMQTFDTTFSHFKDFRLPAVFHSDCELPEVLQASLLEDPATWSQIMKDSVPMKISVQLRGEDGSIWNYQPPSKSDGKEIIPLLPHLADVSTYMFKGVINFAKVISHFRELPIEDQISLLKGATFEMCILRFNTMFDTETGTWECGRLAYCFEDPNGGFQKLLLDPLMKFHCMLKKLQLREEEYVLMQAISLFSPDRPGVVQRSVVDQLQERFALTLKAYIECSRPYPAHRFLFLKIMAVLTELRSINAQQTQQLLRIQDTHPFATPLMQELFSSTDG
3',5'-cyclic-AMP phosphodiesterase 4B (Homo sapiens), sequence (Q07343 whole entry, looked up): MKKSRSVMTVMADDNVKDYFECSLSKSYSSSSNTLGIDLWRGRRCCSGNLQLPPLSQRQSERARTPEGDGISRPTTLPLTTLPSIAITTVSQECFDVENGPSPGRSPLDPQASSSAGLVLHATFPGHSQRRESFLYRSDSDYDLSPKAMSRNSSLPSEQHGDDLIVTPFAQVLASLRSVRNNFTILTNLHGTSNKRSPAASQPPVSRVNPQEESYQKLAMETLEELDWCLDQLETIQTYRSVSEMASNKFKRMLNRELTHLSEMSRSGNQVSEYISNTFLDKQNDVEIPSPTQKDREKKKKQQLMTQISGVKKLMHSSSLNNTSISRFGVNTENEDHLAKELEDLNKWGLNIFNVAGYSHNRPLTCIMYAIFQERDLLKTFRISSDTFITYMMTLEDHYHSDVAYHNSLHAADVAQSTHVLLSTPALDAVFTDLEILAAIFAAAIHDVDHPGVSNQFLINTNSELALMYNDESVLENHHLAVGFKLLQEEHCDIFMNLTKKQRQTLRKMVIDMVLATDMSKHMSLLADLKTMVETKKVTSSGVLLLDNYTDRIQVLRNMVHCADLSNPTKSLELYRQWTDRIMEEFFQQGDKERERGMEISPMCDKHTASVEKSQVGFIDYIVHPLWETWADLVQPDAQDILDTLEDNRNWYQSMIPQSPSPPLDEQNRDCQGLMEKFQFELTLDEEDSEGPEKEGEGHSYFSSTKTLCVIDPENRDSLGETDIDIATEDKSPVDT
Thyroid hormone receptor beta (Homo sapiens), sequence (P10828 whole entry, looked up): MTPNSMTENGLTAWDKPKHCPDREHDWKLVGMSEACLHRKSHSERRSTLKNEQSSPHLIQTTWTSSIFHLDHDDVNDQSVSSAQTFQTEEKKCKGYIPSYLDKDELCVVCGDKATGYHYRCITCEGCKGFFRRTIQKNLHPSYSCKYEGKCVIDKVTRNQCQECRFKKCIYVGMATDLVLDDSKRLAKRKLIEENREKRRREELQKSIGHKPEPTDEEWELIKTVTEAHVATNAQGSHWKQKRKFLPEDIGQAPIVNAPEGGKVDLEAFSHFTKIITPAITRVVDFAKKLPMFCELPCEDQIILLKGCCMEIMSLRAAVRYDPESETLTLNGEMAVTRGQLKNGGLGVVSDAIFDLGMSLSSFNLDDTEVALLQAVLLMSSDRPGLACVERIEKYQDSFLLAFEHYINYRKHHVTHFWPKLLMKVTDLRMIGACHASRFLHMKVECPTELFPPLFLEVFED
DNA polymerase eta (Homo sapiens), sequence (Q9Y253 whole entry, looked up): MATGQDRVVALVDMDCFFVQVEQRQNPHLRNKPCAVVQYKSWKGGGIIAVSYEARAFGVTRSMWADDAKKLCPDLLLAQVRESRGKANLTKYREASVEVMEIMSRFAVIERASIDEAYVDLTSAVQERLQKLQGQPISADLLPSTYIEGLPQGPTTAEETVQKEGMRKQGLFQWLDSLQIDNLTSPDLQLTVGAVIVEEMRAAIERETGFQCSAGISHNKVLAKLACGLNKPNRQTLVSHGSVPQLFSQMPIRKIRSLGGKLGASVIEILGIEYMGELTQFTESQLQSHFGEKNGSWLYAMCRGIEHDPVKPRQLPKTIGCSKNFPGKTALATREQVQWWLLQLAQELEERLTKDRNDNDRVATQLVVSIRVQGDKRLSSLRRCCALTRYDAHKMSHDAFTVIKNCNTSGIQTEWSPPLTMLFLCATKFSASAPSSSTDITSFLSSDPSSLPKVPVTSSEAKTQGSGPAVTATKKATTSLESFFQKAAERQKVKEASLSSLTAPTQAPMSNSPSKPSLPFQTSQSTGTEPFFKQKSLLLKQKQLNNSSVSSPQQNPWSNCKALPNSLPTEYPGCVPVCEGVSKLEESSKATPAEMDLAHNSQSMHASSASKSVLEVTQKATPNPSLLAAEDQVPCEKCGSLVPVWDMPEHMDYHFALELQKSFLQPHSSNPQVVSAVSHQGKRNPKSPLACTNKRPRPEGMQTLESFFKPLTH
Peroxisome proliferator-activated receptor gamma (Homo sapiens), sequence (P37231 whole entry, looked up): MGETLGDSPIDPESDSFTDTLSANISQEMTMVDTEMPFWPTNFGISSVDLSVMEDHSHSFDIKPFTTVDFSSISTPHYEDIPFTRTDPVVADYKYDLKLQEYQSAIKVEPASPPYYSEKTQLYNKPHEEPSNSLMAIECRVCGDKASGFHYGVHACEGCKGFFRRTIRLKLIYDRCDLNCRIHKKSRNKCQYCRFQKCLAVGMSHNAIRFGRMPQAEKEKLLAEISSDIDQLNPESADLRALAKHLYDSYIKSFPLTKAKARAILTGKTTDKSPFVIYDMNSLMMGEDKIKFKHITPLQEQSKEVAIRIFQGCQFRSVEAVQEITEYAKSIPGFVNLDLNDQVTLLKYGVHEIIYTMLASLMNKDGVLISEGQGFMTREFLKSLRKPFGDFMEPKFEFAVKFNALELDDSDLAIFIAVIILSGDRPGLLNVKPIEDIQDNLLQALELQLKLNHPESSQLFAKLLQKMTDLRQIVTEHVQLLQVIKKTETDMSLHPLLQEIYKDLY
Flap endonuclease 1 (Homo sapiens), sequence (P39748 whole entry, looked up): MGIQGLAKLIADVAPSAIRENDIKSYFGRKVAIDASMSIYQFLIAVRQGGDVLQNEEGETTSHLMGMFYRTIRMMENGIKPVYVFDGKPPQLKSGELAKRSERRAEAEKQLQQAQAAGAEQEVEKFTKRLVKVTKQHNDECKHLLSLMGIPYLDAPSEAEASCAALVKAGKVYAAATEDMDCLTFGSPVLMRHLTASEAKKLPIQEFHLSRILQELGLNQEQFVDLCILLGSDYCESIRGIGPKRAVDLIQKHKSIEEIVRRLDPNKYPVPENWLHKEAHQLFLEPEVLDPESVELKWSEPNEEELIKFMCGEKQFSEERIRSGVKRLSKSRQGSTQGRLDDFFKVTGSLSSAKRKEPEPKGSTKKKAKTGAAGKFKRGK
Retinoic acid receptor RXR-alpha (Homo sapiens), sequence (P19793 whole entry, looked up): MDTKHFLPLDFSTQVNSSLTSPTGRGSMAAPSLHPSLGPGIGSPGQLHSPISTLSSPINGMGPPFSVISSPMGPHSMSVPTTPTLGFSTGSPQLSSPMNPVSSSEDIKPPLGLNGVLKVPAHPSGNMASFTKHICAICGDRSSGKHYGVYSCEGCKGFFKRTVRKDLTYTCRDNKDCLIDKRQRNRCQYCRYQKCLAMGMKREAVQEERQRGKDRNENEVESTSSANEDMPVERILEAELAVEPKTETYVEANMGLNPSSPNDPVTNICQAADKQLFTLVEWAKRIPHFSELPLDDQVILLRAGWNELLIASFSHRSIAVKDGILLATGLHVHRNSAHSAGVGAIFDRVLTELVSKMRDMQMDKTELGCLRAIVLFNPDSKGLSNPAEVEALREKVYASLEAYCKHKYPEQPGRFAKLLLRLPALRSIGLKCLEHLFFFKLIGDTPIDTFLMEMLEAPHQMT

With `CC(C)CC1C(=O)N2CCCC2C2(O)OC(NC(=O)C3CC4c5cccc6[nH]cc(c56)CC4N(C)C3)(C(C)C)C(=O)N12` (configuration not stated), the Potency entry in test [1] was “inactive”.
On the same count and under the same terms, the result for `CC1[C@H]2Cc3ccc(O)cc3[C@]1(C)CCN2CCc1ccccc1` (some centres not stated) reads “inactive”.
On the same count and under the same terms, the result for `C[C@H]1[C@@H]2Cc3ccc(O)cc3[C@]1(C)CCN2C` reads “inactive”.
Turning to `O=C1NC(=O)N(c2ccccc2)C(=O)/C1=C/c1ccc([N+](=O)[O-])s1`, the Potency in test [2] is 26.7 µM (active); in test [3], 20 µM (active); in test [5], 19 µM (active); in test [6], 30.1 µM (active). Also, the molecule was called inactive in [4].
Consider `CN1CC[C@]23c4c5ccc(O)c4OC2C(O)CCC3[C@H]1C5` (some centres not stated), for which the Potency result in test [1] was “inactive”.
For `CCOCn1c(-c2ccc(Cl)cc2)c(C#N)c(Br)c1C(F)(F)F`, the Potency in test [7] was 39.8 µM (active); in test [10], 2.24 µM (active); in test [13], 7.94 µM (active); in [14], 6.31 µM (active). For the same molecule, the Potency entry in [8] and in test [12] was “inactive” throughout. Further, in test [9], the max response was found to be 0.12%. Further, the activation in [11] was -4.34% (inactive). In test [15], the call was inactive.
For the molecule `CCON=C(CC)C1=C(O)CC(c2c(C)cc(C)cc2C)CC1=O` (configuration not stated), the Potency entry in [1] is “inactive”.
For `Clc1ccc([C@H]2CC3CCC2N3)cn1` (some centres not stated), the Potency entry in [1] is “inactive”.
`CCC(N)CCc1c[nH]c2ccccc12` (configuration not stated): the Potency result in test [1] is “inactive”.
With `ClC1=C(Cl)[C@]2(Cl)[C@H]3[C@H]([C@@H]4C=C[C@H]3C4)[C@]1(Cl)C2(Cl)Cl`, the Potency result in test [16] and in test [12] was “inactive” in each case. Besides, the call in test [17] was inactive. Further, the values for the Potency in test [18] and in test [14] were 61.1 µM (active) and 44.7 µM (active), respectively. Besides, the activation in test [19] was -0.297% (inactive); in test [11], 0.0639% (inactive). Also, the results for the max response in [20] and in test [21] were -24.6% (inactive) and 7.41% (inactive), respectively.
For `Oc1ccc2c3c1O[C@H]1[C@@H](O)C=CC4[C@@H](C2)NCC[C@@]341` (some centres not stated), the Potency result in test [1] was “inactive”.
In the case of `O=C(O)[C@H]1C[C@@H]1[C@H](NP(=O)(c1ccccc1)c1ccccc1)c1ccccc1`, the call in [22] was inactive.

The values above are taken from PubChem BioAssay (NCATS).
